# Data reported in PMC4336329 (PLoS ONE, 2015).
# Hit rate of the full screen: of about 310,000 compounds, about 14,000 (4.5%) showed an effect of 50% or more. The effect is printed as a negative number. Many of the other results were omitted from the sample, so strong results are more common in it than they were.
# Target: human ether-à-go-go-related gene (hERG) potassium channel (human, UniProt Q12809)
# Experiment: primary screen, population patch clamp on CHO cells stably expressing hERG; higher = less effect of the substance
# 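Note: peak tail current of the secondary pulse compared with the same well before compound.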
# Chain of human ether-à-go-go-related gene (hERG) potassium channel (Q12809 whole entry, looked up): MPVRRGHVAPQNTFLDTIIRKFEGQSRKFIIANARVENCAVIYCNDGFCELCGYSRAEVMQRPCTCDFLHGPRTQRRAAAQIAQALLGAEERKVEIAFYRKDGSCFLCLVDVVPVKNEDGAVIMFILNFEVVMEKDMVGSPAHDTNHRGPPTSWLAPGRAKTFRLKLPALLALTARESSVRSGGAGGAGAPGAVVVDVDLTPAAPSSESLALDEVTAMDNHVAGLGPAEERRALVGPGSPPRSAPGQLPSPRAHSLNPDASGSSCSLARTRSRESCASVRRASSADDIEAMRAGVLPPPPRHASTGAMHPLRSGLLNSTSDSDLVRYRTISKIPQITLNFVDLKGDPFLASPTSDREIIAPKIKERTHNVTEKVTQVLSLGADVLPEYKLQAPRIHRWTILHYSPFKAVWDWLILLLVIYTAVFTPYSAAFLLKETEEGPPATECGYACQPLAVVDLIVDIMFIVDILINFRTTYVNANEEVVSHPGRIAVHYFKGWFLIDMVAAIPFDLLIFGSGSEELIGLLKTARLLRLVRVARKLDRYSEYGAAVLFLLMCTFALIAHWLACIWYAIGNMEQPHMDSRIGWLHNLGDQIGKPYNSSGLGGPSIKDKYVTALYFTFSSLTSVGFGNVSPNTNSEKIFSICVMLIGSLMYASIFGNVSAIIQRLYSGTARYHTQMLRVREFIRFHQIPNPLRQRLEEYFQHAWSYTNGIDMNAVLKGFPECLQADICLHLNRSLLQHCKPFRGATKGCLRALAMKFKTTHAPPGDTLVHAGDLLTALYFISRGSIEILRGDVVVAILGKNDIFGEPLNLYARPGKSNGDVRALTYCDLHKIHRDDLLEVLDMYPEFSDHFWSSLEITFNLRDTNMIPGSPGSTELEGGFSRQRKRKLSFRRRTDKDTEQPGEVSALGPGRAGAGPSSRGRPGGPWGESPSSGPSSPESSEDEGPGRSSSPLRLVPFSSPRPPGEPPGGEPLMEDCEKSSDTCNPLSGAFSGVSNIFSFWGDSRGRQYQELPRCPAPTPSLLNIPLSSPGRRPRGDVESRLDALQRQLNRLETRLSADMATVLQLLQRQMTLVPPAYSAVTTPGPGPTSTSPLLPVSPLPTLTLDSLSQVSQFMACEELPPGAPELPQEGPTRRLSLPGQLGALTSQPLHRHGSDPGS
row,SMILES,"hERG current change (%, negative = inhibition) at 10uM [%]"
1,CC1=C(C)CS(=O)N(S(=O)(=O)c2ccccc2)C1 (centres unmarked),-16.3
2,CN(C)C(CNC(C(=O)Nc1ccc(F)cc1)c1ccccc1)c1ccccc1 (centres unmarked),-70.6
3,O=C(CCc1ccccc1)NNC(=O)c1ccco1,5.99
4,Cc1ccc(NC(=O)c2ccc3nc(N4CCOCC4)sc3c2)c(Cl)c1,6.14
5,CN(Cc1ccccc1)CC(O)COc1ccc(CNCc2cc3ccccc3s2)cc1 (centres unmarked),-25.7
6,CCSc1nnc(NC(=O)C2CCCCC2C(=O)OCC(F)(F)C(F)F)s1 (centres unmarked),17.9
7,COc1ccc(C(CNC(=O)c2cc(C)on2)N(C)C)cc1 (centres unmarked),22.1
8,COc1ccc(NC(=O)c2cn(-c3ccccc3)nc2SC)cc1,-8.55
9,NC(=O)c1cc([N+](=O)[O-])c(Cl)cc1NCc1cccnc1,-8.53
10,NC(=O)C1CCN(CC(=O)Nc2ccccc2N2CCOCC2)CC1,3.15
11,COc1ccccc1C(=O)Nc1ccnn1C1CCN(Cc2cnn(C)c2C)CC1,-63.7
12,O=[N+]([O-])c1ccc(N2CCN(C(=S)Nc3ccc(F)cc3)CC2)cc1,-44.4
13,Cc1cc(C(=O)O)c(S(C)(=O)=O)s1,-1.18
14,Cc1cc(C(=O)CN2C(=O)CN(C)C2=O)c(C)n1-c1cccc(S(=O)(=O)N2CCOCC2)c1,-49.8
15,OCCC1CN(Cc2cc(F)ccc2F)CCN1CCCc1ccccc1 (centres unmarked),-70.3
16,Cc1ncc(CN2CCC(CO)(CCc3ccccc3)CC2)s1,-60.4
17,CC(C)C(=O)NN(C(=O)c1ccccc1)c1ccccc1,20.4
18,CCOC(=O)c1cnn(-c2nc(CC)nc3sc4c(c23)CCC4)c1N,8.44
19,O=C(C1CCN(C2CCN(C/C=C/c3ccccc3)CC2)CC1)N1CCOCC1,-53.4
20,Cc1ccc(C)c(OCC(O)CN2C(C)CCCC2C)c1.Cl (centres unmarked),-67.9
21,CN(c1ccccc1)S(=O)(=O)c1cccc(NC(=O)CN2CCCc3ccccc32)c1,-2.81
22,NC(=O)c1c(NC(=O)c2ccccc2Cl)sc2c1CCC2,15.1

row,SMILES,"hERG current change (%, negative = inhibition) at 10uM [%]"
1,O=C(CSc1nnc(NCc2ccccc2)s1)NC1CCS(=O)(=O)C1 (centres unmarked),10.1
2,O=C(OC(C(=O)NC1CCCC1)c1ccccc1F)c1ccco1 (centres unmarked),5.25
3,COc1ccccc1N1CCN(c2nc(C)cc(=O)[nH]2)CC1,11.6
4,CCN1CCCC1CNCc1ccc(OCc2ccc(Cl)nc2)c(OC)c1.Cl (centres unmarked),-39.1
5,CC(C)CN=Cc1c(O)c([N+](=O)[O-])cc2oc3c(c12)CCCC3,0.113
6,Brc1ccc(-c2cnc(-c3cccs3)o2)cc1,-3
7,O=C(CN1CCN(c2ccccc2)CC1)c1ccc2cc[nH]c2c1,11.4
8,COc1ccc(C(=O)C2CCN(CC(=O)Nc3ccccc3F)CC2)cc1,-17.2
9,Cc1ccc(NC(=O)c2ccc(Cl)c(N3C(=O)C=CC3=O)c2)cc1,-0.826
10,COc1ccc(CN(C)C(=O)COC(=O)c2c(C)nn(-c3ccc(F)cc3)c2Cl)cc1,-71.1
11,O=C(O)C(=O)O.O=C(c1ccccc1)c1ccc(OCCCN2CCCCC2)cc1,-66.4
12,O=C(NCCN1CCOCC1)c1ccc2c(c1)N(Cc1ccc(Cl)cc1)CCS2,-29.8
13,COc1ccc(F)cc1CN1CCN(C(=O)CCC(=O)Nc2nnc(C3CCCCC3)s2)CC1,-6.04
14,COc1ccc(NC(=O)CN(C)CC(=O)Nc2sc3c(c2C(N)=O)CCC3)cc1,-79
15,O=C(NCC(O)c1ccc([N+](=O)[O-])cc1)c1cccc(S(=O)(=O)N2CCOCC2)c1 (centres unmarked),-13
16,Cc1c(N(C)C)c(=O)n(-c2ccccc2)n1C,19.1
17,COc1cc2cc(C)nc(Cc3cccc4ccccc34)c2cc1OC,8.53
18,Cc1ccc(Sc2ncccc2COC(=O)NC(C)C)cc1,4.99
19,CN1CCc2nc(SCC(=O)Nc3ccc(Cl)cc3)c(C#N)cc2C1,-38.4
20,CC(=O)OCC(=O)NCCCOc1cccc(CN2CCCCC2)c1.Cl,-2.29
21,COc1cc(SC)ccc1C(=O)N1CCN(c2ccc(O)cc2)CC1,-34.2
22,COc1ccc(CCNC(=O)CS(=O)Cc2nc(-c3ccccc3F)oc2C)cc1OC (centres unmarked),13

row,SMILES,"hERG current change (%, negative = inhibition) at 10uM [%]"
1,Cc1cccc(Nc2cc(C)nc3ccccc23)c1.Cl,-65.4
2,COc1ccc(C(OCC(O)CN2CCC(O)CC2)c2ccc(OC)cc2)cc1 (centres unmarked),-48
3,CCCCCC(=O)Nc1nnn(CCC)n1,4.41
4,Oc1oc(-c2ccccc2)nc1/C=N/c1nccs1,13.1
5,COc1ccc(C(CNC(=O)C(=O)Nc2ccc3c(c2)OCCO3)N2CCN(C)CC2)cc1 (centres unmarked),-45.1
6,COc1cc2c(cc1OC)C(COc1ccccc1OC)N(C(C)=O)CC2 (centres unmarked),14.8
7,CN(C)CCCN(C(=O)c1ccc(S(=O)(=O)N(C)Cc2ccccc2)cc1)c1nc2cc3c(cc2s1)OCO3.Cl,-51.7
8,COc1ccc(/C=N/NC(=O)CC(=O)NC2CCCCC2)cc1,5.89
9,CN(CC(=O)Nc1ccccc1Cl)C(=O)COC(=O)c1ccccc1[N+](=O)[O-],-6.07
10,CCN(CC)CCn1c(=N)n(CC(O)COc2ccccc2)c2ccccc21.Cl (centres unmarked),-52.1
11,COc1cc(OC)c(NC(=O)c2ccco2)cc1Cl,-14.3
12,O=S(=O)(NCC(c1ccccc1)N1CCC(O)CC1)c1ccc(Cl)cc1 (centres unmarked),-19.6
13,CCOc1ccccc1CNC(=O)C(C)n1nc(C)c2c(C)n(-c3ccccc3)nc2c1=O (centres unmarked),-65.4
14,CCS(=O)(=O)NCC(c1cccnc1)N1CCN(c2ccccc2OC)CC1 (centres unmarked),0.421
15,COc1c2ccccc2nc2ccccc12,13.3
16,COc1ccc(/C=C/C=C2\NC(=S)NC2=O)cc1,22.1
17,O=C(CCc1cccc(Cl)c1)NC1CCCN(Cc2ccccc2F)C1 (centres unmarked),-28.3
18,CCOC(=O)C1CCN(C2CCN(C(=O)c3oc4c(F)cccc4c3C)CC2)CC1,-71.1
19,O=S(=O)(Nc1cccc2c1CCCC2)c1ccc(Cl)cc1,-9.87
20,O=C(CSc1nc2ccccc2c(=O)n1Cc1ccco1)N1CCN(c2ccccc2)CC1,-74.9
21,Cc1ccc2oc(=O)c3cc(C(=O)NCCCN4CCCC(C)C4)sc3c2c1 (centres unmarked),-34.9
22,O=C(Nc1ccc(Cl)cn1)c1cccc(S(=O)(=O)N2CCOCC2)c1,-65.4

row,SMILES,"hERG current change (%, negative = inhibition) at 10uM [%]"
1,Cc1nn(-c2ccc(F)cc2)c(C)c1CN1CCN(Cc2ccccc2)C(CCO)C1 (centres unmarked),-44.2
2,CC[n+]1c(/C=C/Nc2ccccc2)oc2ccccc21.[I-],-70.4
3,Cc1nn(Cc2ccc(C(=O)N3N=C(C(F)F)CC3(O)C(F)F)o2)c(C)c1[N+](=O)[O-] (centres unmarked),-37.3
4,COc1ccc(-c2cn3cc(C(F)(F)F)cc(Cl)c3n2)cc1,9.73
5,C/C(=C\c1ccco1)CN1CCC(N2CCC(C(=O)N3CCOCC3)CC2)CC1,-78.9
6,O=C(NCc1ccc(Cl)cc1)C(=O)Nc1nccs1,20.7
7,S=C(c1ccc(-c2cccc(Cl)c2)o1)N1CCCCC1,21.7
8,CCN(Cc1ccccc1)S(=O)(=O)c1cc(C(=O)NCC2CCCCC2)ccc1OC,-9.52
9,Cc1cc2c(cc1S(=O)(=O)Nc1ccc(OC(F)(F)F)cc1)OCC(=O)N2,-42.5
10,FC(F)(F)c1cc(Oc2ccc(Cl)cc2)ncc1-c1nnc(-c2ccc(Cl)cc2)o1,5.81
11,COC(=O)c1ccc(-c2nc(CN3CCN(Cc4cccc(C)c4)CC3)c(C)o2)cc1,-25.3
12,Cc1cc(Nc2cccc(O)c2)c2ccccc2n1.Cl,-64.2
13,COC(=O)c1sc(S(=O)(=O)Nc2ccc(Br)cc2)c(C(=O)OC)c1C,2.75
14,CCn1c(SCC(=O)NC2CCCc3ccccc32)nnc1-c1cccs1 (centres unmarked),-24.6
15,CCCc1c(-c2ccc(O)cc2)nn(-c2ccc(O)cc2)c1-c1ccc(O)cc1,12.6
16,Cc1ccc(SCc2ccc(C(=O)N3CCCCC3)cc2)cc1,1.58
17,O=C(C1CCN(C2CCN(Cc3cccc4c3OCO4)CC2)CC1)N1CCOCC1,-34.7
18,COc1ccc(NC(=O)CN2CCC(C(=O)c3ccc(C)cc3)CC2)c(OC)c1,-29.8
19,COc1cccc(N2CCN(C3CCCC(C)C3)CC2)c1 (centres unmarked),-23.8
20,CCC(c1nnnn1C1CCCCC1)N1CCN(C(=O)c2ccco2)CC1.Cl (centres unmarked),-11.4
